Bioassay records (PubChem BioAssay)
Hits are enriched below; roughly 7.9% of the tested compounds scored in any of these assays.
HCV inh: HCV inhibition. 340,000 tested, 3.4% active. AID 651820. Potency, µM (titrated, usually from 41.8 µM), actives largely listed as inhibitors. Huh7.5.1 HCVcc-Cre infection, luciferase reporter, 44 h; active means well fitted inhibition curve with a large enough effect; inconclusive means small, poorly fitted or top-dose-only effect, or another doubt; inactive means no such curve, though single readings can be large or run the other way
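Infectious HCV cell culture screen: compound-treated cells (1,000/well, pre-plated 4 h) are infected with HCVcc-Cre at roughly 0.5 moi and grown 44 h. Infection is quantified by luciferase signal after 15 min substrate incubation at room temperature.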
Marburg entry inh: Marburg virus entry inhibition | Potency, µM (top dose mostly 37.8 µM), actives largely listed as inhibitors | 300,000 tested, 1.8% active | Marburg virus pseudotyped entry inhibition, cell reporter; calls by dose curve; tested in HEK293 cells
HCMV antiviral: blocks human cytomegalovirus replication; HFF cells, HCMV-luciferase reporter, 72 h; stronger effect = lower value; activity change, negative = inhibition, % at 57.5 µM; 410,000 tested, 4.5% active; AID 1259415; in the data active means activity change below about -60%; inconclusive means no clear call, values can overlap the other calls; inactive means above about -39%
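Screen run at 2 compound doses on HFFs infected with reporter HCMV, MOI 1 PFU/cell. Luciferase activity from cell lysates at 72 h post infection gave inhibition relative to buffer-only and Salinomycin wells.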
Lassa entry inh: Lassa virus entry inhibition; Lassa virus pseudotype entry inhibition, cell reporter; Potency, µM (titrated, usually from 37.9 µM), actives largely listed as inhibitors; 300,000 tested, 1.2% active; calls by dose curve; tested in HEK293 cells; further: nearly all actives have a fitted effect of over 50% in size
FMDV antiviral: antivirals against foot and mouth disease virus; FMDV antiviral cell-based qHTS; Potency, µM (doses to about 57.9 µM), usual class: inhibitors; 410,000 tested, 1.2% active; AID 1159524; calls by dose curve; tested in HEK293T cells; further: read-out not given here; nearly all actives have a fitted effect of over 45% in size
Large screens that a line does not name were inactive; ! = a repeat was not active.

COc1ccc(-n2c(SCC(=O)NCc3ccc(Cl)cc3)nc3ccsc3c2=O)cc1	none (no result: HCV inh, Marburg entry inh)
Cn1ccc2cc(-c3ccc4ncnc(NCc5cccs5)c4c3)ccc21	HCMV antiviral -72, FMDV antiviral inconclusive (no result: HCV inh, Marburg entry inh, Lassa entry inh)
CC(=O)c1ccc(NC(=O)c2sc(-n3nc(C)c(CCC(C)C)c3C)nc2C)cc1	none (no result: HCV inh)
N#Cc1ccccc1Cn1cc(/C=C/[N+](=O)[O-])c2ccccc21	HCV inh inconclusive, Marburg entry inh inconclusive, HCMV antiviral -101, Lassa entry inh 23µM, FMDV antiviral 14µM
Cc1ccc2nc(SCCC#N)nc(C)c2c1	HCV inh 10µM, Marburg entry inh inconclusive
O=C(COCc1cc(-c2cccs2)on1)NCc1ccccc1Cl	none (no result: HCV inh, Marburg entry inh)
C=CCn1c(SCC(=O)Nc2sccc2C(N)=O)nc2ccc(Cl)cc2c1=O	HCV inh 7.94µM, Marburg entry inh inconclusive, HCMV antiviral -81.9, Lassa entry inh inconclusive, FMDV antiviral inconclusive
COc1ccc(OC)c(NC(=O)c2oc(=O)c3ccccc3c2-c2ccccc2)c1	none (no result: HCV inh, Marburg entry inh)
CCOC(=O)c1cc(S(=O)(=O)Nc2ccc(Br)c(C)c2)[nH]n1	none (no result: HCV inh, Marburg entry inh)
O=C(CNCCc1ccccc1)Nc1ccc(C(=O)N2CCCCC2)cc1	HCMV antiviral inconclusive
O=C(CCn1nc(-c2ccccc2)c2ccccc2c1=O)NN1CCOCC1	Marburg entry inh inconclusive, HCMV antiviral -70
COc1ccc(N(C(=O)c2ccco2)C(C(=O)NC2CCCC2)c2cccs2)cc1OC (stereo not drawn)	none
COc1cc(OC)c(NC(=O)N2CCOc3ccc(C)cc32)cc1Cl	none (no result: HCV inh, Marburg entry inh)
COc1ccc(-c2[nH]c3ccccc3c2SCCNC(=O)c2ccccc2)cc1	HCV inh 12.6µM, Marburg entry inh inconclusive, Lassa entry inh inconclusive
CCc1ccc(-c2nc(CS(=O)CC(=O)NCCc3ccc(Cl)cc3)c(C)o2)cc1 (stereo not drawn)	none (no result: HCV inh, Marburg entry inh)
COC(=O)c1cc(CNC(=O)c2ccccc2)cc(NC(=O)c2ccccc2OC)c1	none (no result: HCV inh, Marburg entry inh, HCMV antiviral, Lassa entry inh)
Cc1cccnc1-c1cccc2c1OC(CNC(=O)C1CCCc3c1[nH]c1ccccc31)C2 (stereo not drawn)	none (no result: HCV inh, Marburg entry inh, HCMV antiviral, Lassa entry inh)
CCOc1ccccc1OCCCC(=O)N(C)CC(=O)Nc1cc(C)ccc1C	HCMV antiviral -70
Cc1cccn2c(=O)c3cc(C(=O)NCc4ccccc4)c(=N)n(CCOCCO)c3nc12	HCMV antiviral inconclusive (no result: HCV inh)
Cc1ccc(NC(=O)Cn2c(=O)c(C)nc3ccccc32)cc1	Marburg entry inh inconclusive
CCC1CCCCN1CCCNC(=O)c1cc2c(Cl)nc3ccc(C)cc3c2s1 (stereo not drawn)	Marburg entry inh inconclusive, HCMV antiviral -106.2, Lassa entry inh inconclusive (no result: HCV inh)
COC(=O)c1sccc1S(=O)(=O)N(CC(=O)NCc1ccc(F)cc1)c1ccc(C)c(C)c1	none (no result: HCV inh, Marburg entry inh)
CCOc1ccc(C(=O)c2cn(CC(=O)Nc3ccc4c(c3)OCO4)c3ccc(OC)cc3c2=O)cc1	none (no result: HCV inh)
CCn1nc(NC(=O)c2cccs2)c2cc3ccccc3nc21	HCV inh 25.1µM (no result: Marburg entry inh, Lassa entry inh)
CN(Cc1ccccc1)C(=O)COC(=O)C1CCN(S(=O)(=O)c2ccc(Cl)c(C(F)(F)F)c2)CC1	HCMV antiviral -65.9
CCOc1ccc(NC(=O)Cn2cc(S(=O)(=O)NC)c(S(=O)(=O)NC)c2)cc1	none (no result: HCV inh, Marburg entry inh)
Cc1ccc2[nH]c(=O)c(CN(Cc3ccco3)C(=O)c3cccs3)cc2c1	none (no result: Marburg entry inh, HCMV antiviral, Lassa entry inh, FMDV antiviral)
CCOc1ccccc1CNC(=O)Cc1ccc(NC(=O)N2CCCCc3ccccc32)cc1	Lassa entry inh 4.5µM (no result: HCV inh, Marburg entry inh)
Cc1cccc(NC(=O)N2CCC(N3CCN(Cc4ccccc4)C(=O)C3=O)CC2)c1C	none (no result: HCV inh, Marburg entry inh)
Cc1cc(N2CCN(c3ccc(F)cc3)CC2)n2nc(-c3ccc(Cl)cc3)nc2n1	none (no result: HCV inh)
COc1ccc(NC(=O)CSc2nc(-c3ccc(F)cc3)c3cccc(C)c3n2)cc1	none (no result: HCV inh)
CC(=O)NC(=S)Nc1ccc(S(=O)(=O)N(C)Cc2ccccc2)cc1	FMDV antiviral 22.4µM
CCOc1ccc(CNC(=O)C2=Cc3cccc(OC)c3OC2)cc1	Lassa entry inh inconclusive (no result: HCV inh, Marburg entry inh)
Cc1cccc(NCc2ccc(O)c3ncccc23)c1	HCV inh 7.08µM, Marburg entry inh inconclusive, HCMV antiviral -84.0, Lassa entry inh inconclusive
COc1ccc(C=C(C(C)=O)C(=O)c2ccccc2)cc1	FMDV antiviral inconclusive (no result: HCV inh, Marburg entry inh, Lassa entry inh)
CCOc1cc(-c2nc(-c3ccccc3)c(-c3cc([N+](=O)[O-])ccc3C)[nH]2)ccc1O	HCV inh inconclusive, Marburg entry inh inconclusive, HCMV antiviral -82, FMDV antiviral inconclusive
Cc1cc(C)cc(N2C(=O)NC(=O)/C(=C\c3cccn3-c3ccc(Cl)cc3)C2=O)c1	Marburg entry inh inconclusive, Lassa entry inh inconclusive, FMDV antiviral 8.91µM
Cc1ccc(OCC(=O)Nc2c(C)nn(-c3ccccc3)c2C)c(Br)c1	HCV inh inconclusive, FMDV antiviral 40µM
CN(C)S(=O)(=O)N(CC(=O)Nc1ccccc1)c1ccccc1	none
Cc1nn(CC(=O)N2CCN(c3cccc(C(F)(F)F)c3)CC2)c(=O)c2cccn12	Marburg entry inh inconclusive, HCMV antiviral -66.8!
CCOC(=O)c1cccc(Nc2nc(-c3cccnc3)nc3ccccc23)c1	HCV inh inconclusive, Marburg entry inh inconclusive, Lassa entry inh inconclusive, FMDV antiviral 28µM
CCN(CC)S(=O)(=O)c1ccc2c(c1)c(=O)c(C(=O)N(C)Cc1ccccc1)cn2C	none (no result: HCV inh)
Cc1ccc2cc(C(c3nnnn3Cc3ccccc3)N3CCN(c4ccccc4)CC3)c(=O)[nH]c2c1 (stereo not drawn)	HCV inh inconclusive, Marburg entry inh 20.6µM
Oc1ccc(N=Nc2ccc(Br)cc2)c(O)c1	none (no result: Marburg entry inh, Lassa entry inh)
CC(=O)c1sc(NC(=O)COc2ccccc2)nc1C	none
CC(C)(C)c1ccc(C(=O)NC2(C(F)(F)F)NC(=O)N(CCc3ccccc3)C2=O)cc1 (stereo not drawn)	Marburg entry inh inconclusive (no result: HCV inh)
Cc1ccc(C(OC(=O)c2ccco2)C(=O)NC2CCCCC2)cc1 (stereo not drawn)	HCMV antiviral -98
O=C(CSc1nc(-c2ccccc2)cc(C(F)(F)F)n1)c1cccc([N+](=O)[O-])c1	HCV inh inconclusive, FMDV antiviral inconclusive
CCOc1ccc(CN2CCN(c3ncnc4sc5c(c34)CC(C)CC5)CC2)cc1 (stereo not drawn)	none (no result: HCV inh)
O=C1c2ccccc2C(=O)c2[nH]c(=O)[nH]c21	HCV inh 6.3µM, Marburg entry inh inconclusive, HCMV antiviral -99, Lassa entry inh 10µM
CN(C(=O)c1ccc2c(c1)N(Cc1ccccc1F)C(=O)c1ccccc1S2)C1CCCCC1	HCMV antiviral inconclusive (no result: HCV inh, Marburg entry inh)
Cc1ccc(C)c2c1CCC(=Cc1ccccc1[N+](=O)[O-])C2=O	none (no result: HCV inh, Marburg entry inh, Lassa entry inh)
CCOc1ccc(C(c2c(O)cc(C)n(CCOC)c2=O)N2CCC(C)CC2)cc1 (stereo not drawn)	none (no result: HCV inh, Marburg entry inh)
CCOc1ccccc1CNC(=O)c1ccc2c(c1)nc1n2CCCCC1	HCMV antiviral -68, Lassa entry inh 5µM (no result: HCV inh, Marburg entry inh)
Cc1nn(-c2ccc(F)cc2)c(-n2cccc2)c1C(=O)N1CCN(c2ccc(F)cc2)CC1	FMDV antiviral inconclusive (no result: HCV inh, Marburg entry inh)
